Test [1] in a line: qHTS assay for small molecule agonists of the p53 signaling pathway (AID 651631; calls by dose curve; further: nearly all actives have a fitted effect of over 15% in size). The procedure, abridged:
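Fluorescence intensity from cleaved LiveBLAzer B/G substrate (2 h, room temperature) served as the signal. Beforehand, HCT-116 reporter cells bearing p53 response elements were treated 16 h at 37 °C with DMSO-dissolved compounds.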
(In general: qHTS replaces the single test concentration by a dilution series.)

Test [2] is described as follows: qHTS assay for small molecules that induce genotoxicity in human embryonic kidney cells expressing luciferase-tagged ATAD5 (AID 651632). Further: nearly all actives have a fitted effect of over 15% in size. The procedure, abridged: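 DMSO vehicle served as the control. HEK293T reporter cells, 16 hr at 37C, then 30 min Amplite at room temperature; ATAD5 induction is measured as luciferase activity.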
A short description of test [3]: qHTS assay for small molecule agonists of the p53 signaling pathway - cell viability (AID 651633; calls by dose curve;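 further: p53RE-bla HCT reporter cells with a stable beta-lactamase p53 reporter; series mostly up to about 83 µM; nearly all actives have a fitted effect of over 30% in size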). The essentials: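 Viability counter-read: CellTiter-Glo luminescence (30 min, room temperature) in the same p53RE-bla plates. These plates had been exposed to compounds for 16 h at 37 C.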
Test [4] in a line: qHTS assay for small molecules that induce genotoxicity in human embryonic kidney cells expressing luciferase-tagged ATAD5 - cell viability (AID 651634; calls by dose curve; further: nearly all actives have a fitted effect of over 25% in size). The procedure, abridged:
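Here HEK293T cells with the ATAD5 luciferase reporter are incubated with test compounds for 15.5 hr, and cytotoxicity is then gauged by measuring protease activity in live cells using fluorescence.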

Test [5] is described as follows: qHTS assay for small molecule disruptors of the mitochondrial membrane potential - cell viability (AID 720634; calls by dose curve; further: nearly all actives have a fitted effect of over 20% in size; further: potency means the concentration at half of the fitted maximal effect). The essentials: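 Viability of HepG2 cells is scored from ATP content by luminescence; cells are exposed to compound for 1 hr at 37 C and 5% CO2, then dosed with m-MPI dye before the CellTiter-Glo reagent.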
Test [6] in a line: qHTS assay for small molecule disruptors of the mitochondrial membrane potential (AID 720635). Further: potency means the concentration at half of the fitted maximal effect. The essentials:
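Mitochondrial membrane potential tracked with Mito-MPS dye, red aggregates (ex 540/em 590 nm) against green monomers (ex 490/em 535 nm). Compound treatment 1 hr at 37C, dye 30 min in HepG2.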

A short description of test [7]: qHTS assay to test for compound auto fluorescence at 590 nm (red) in HepG2 cells (AID 720674). The procedure, abridged: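 We screened compounds on adherent HepG2 cells, incubating them for an hour at 37 C in 5% CO2 before reading emission at 590 nm under 540 nm excitation; values reflect equivalence to Rose Bengal sodium fluorescence.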
The nature of test [8]: qHTS assay to test for compound auto fluorescence at 535 nm (green) in HepG2 cells (AID 720675).
The nature of test [9]: qHTS assay to test for compound auto fluorescence at 460 nm (blue) in HEK293 cells (AID 720678). The procedure, abridged:
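HEK293 cells (2,000/well, medium with 10% dialyzed FBS) attached 4-5 hr, then exposed to compound overnight at 37C, 5% CO2. Blue fluorescence read at 405/460 nm, with triamterene as reference fluorophore.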

Test [10] in a line: qHTS assay to test for compound auto fluorescence at 590 nm (red) in HEK293 cells (AID 720679). The essentials: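 HEK293 cells (2,000/well, 10% dialyzed FBS) attached 4-5 hr, then dosed with compound or DMSO and incubated overnight at 37C, 5% CO2. Red fluorescence read at 540/590 nm, Rose Bengal sodium as reference fluorophore.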
Test [11] can be described thus: qHTS assay to test for compound auto fluorescence at 535 nm (green) in HEK293 cells (AID 720680).
Test [12] is described as follows: qHTS assay to test for compound auto fluorescence at 460 nm (blue) in HEK293 cell free culture (AID 720681). The essentials: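 Blue fluorescence (Ex 405/Em 460 nm, triamterene-equivalent) was read immediately after pin transfer of compound or DMSO into medium (DMEM, 10% FBS) without cells.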
Test [13] is described as follows: qHTS assay to test for compound auto fluorescence at 535 nm (green) in HEK293 cell free culture (AID 720682). The essentials: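 Intrinsic compound fluorescence is measured in culture medium containing 10% FBS, with excitation at 485 nm and detection at 535 nm, referenced to fluorescein.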
The nature of test [14]: qHTS assay to test for compound auto fluorescence at 590 nm (red) in HEK293 cell free culture (AID 720683). The procedure, abridged:
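Red-channel autofluorescence of compounds in culture medium (DMEM, 10% FBS), no cells, measured at 540/590 nm. Rose Bengal sodium is the reference fluorophore for equivalence.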

The nature of test [15]: qHTS assay to test for compound auto fluorescence at 590 nm (red) in HepG2 cell free culture (AID 720684). The procedure, abridged:
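No cells present: MEM + 10% FBS only. Compound pinned in, red label read (540/590 nm). Activity = fluorescence equivalent to Rose Bengal sodium.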

The nature of test [16]: qHTS assay to test for compound auto fluorescence at 460 nm (blue) in HepG2 cell free culture (AID 720685). The essentials: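 Cell-free plates of MEM plus 10% FBS received 23 nL compound or DMSO vehicle; blue-channel (405/460 nm) intensity scored against triamterene as reference fluorophore.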
Test [17] is described as follows: qHTS assay to test for compound auto fluorescence at 535 nm (green) in HepG2 cell free culture (AID 720686).
Test [18] can be described thus: qHTS assay to test for compound auto fluorescence at 460 nm (blue) in HepG2 cells (AID 720687). The procedure, abridged: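 Blue-channel autofluorescence (Ex/Em 405/460 nm, triamterene-equivalent) was measured after 1 hr compound exposure at 37 C, 5% CO2. Cells were HepG2, plated overnight at 37 C in MEM plus 10% FBS.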
The target of test [19] is Glucocorticoid receptor (Homo sapiens) (UniProt P04150). In words: qHTS assay to identify small molecule agonists of the glucocorticoid receptor (GR) signaling pathway (AID 720691; active means well fitted activation curve with a large enough effect in the signal ratio in the repeat runs, not every such curve was filed as active; the % refers to the signal ratio). The essentials: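 Compounds in DMSO, alongside positive controls, were added to GR-bla HeLa reporter cells and incubated 18 h at 37 C; GRE-driven beta-lactamase was detected by fluorescence after 2 h with FRET substrate at room temperature.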

Test [20] has the same target. In words: qHTS assay to identify small molecule antagonists of the glucocorticoid receptor (GR) signaling pathway (AID 720692; active means well fitted inhibition curve with a large enough effect in the signal ratio in the repeat runs, not every such curve was filed as active; the % refers to the signal ratio). The essentials:
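In a 1536-well cell format, compounds were added 4 h after seeding GR-bla HeLa cells, together with dexamethasone at 5 nM final; reporter activity was measured by FRET-substrate fluorescence following 18 h at 37 C.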

For 7 molecules, Potency and outcome results are on record in PubChem BioAssay (Tox21).

The structures appear in SMILES notation. “And” between values parts separate entries of the source, which are not always exact repeats. Equal entries are not always repeated. Inconclusive results are not listed. Some structures have more than one record in an assay (separate samples or runs), and their calls can disagree. The source made the active and inactive calls. Unless noted, the call rests on the fitted dose curve; in most records, active means well fitted curve in the direction sought with a large enough effect in the repeat runs; inconclusive means weak or mixed curves; inactive means no such curve, though single readings can be large; an effect the other way counts as inactive or inconclusive.

Sequence of Glucocorticoid receptor (Homo sapiens) (P04150 whole entry, looked up): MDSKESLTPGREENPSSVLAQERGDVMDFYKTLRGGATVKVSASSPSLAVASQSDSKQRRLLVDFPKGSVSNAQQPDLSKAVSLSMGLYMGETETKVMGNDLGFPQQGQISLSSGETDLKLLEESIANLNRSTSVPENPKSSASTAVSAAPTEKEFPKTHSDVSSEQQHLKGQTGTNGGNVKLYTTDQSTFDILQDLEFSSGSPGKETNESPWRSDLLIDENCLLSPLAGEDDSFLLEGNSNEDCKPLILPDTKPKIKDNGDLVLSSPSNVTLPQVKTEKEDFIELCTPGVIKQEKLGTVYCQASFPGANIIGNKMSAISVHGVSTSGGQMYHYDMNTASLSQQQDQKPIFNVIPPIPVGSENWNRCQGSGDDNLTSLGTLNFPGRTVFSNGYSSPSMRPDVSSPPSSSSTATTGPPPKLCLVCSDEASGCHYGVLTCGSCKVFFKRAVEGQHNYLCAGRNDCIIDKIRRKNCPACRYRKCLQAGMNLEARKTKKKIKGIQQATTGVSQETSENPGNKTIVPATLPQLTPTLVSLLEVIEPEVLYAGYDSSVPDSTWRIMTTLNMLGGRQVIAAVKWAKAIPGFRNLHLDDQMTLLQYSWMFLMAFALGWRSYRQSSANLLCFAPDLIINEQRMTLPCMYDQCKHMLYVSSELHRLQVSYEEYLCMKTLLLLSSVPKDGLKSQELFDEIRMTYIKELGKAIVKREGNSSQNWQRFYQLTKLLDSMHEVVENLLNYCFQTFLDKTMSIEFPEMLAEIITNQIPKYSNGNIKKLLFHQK

In the case of `Cc1cccc(C)c1N`, the Potency result in test [1], in test [2], in test [3], in [4], in test [5] and in test [6] was “inactive” in each case. For the same molecule, in test [20], the Potency result is “inactive”. The outcome in test [7], in test [8], in test [9], in test [10], in test [11] and in test [12] was inactive. Moreover, the result in test [13], in test [14], in test [15], in test [16], in test [17] and in test [18] was inactive. For the same molecule, the outcome in [19] was inactive.
On to `CCOc1ccc(N)cc1`, for which the Potency result in test [1], in test [2], in test [3], in [4], in test [5] and in test [6] was “inactive” in each case. The Potency result in test [20] was “inactive”. Also, the molecule was called inactive in [7], in [8], in [9], in [10], in test [11] and in test [12]. In addition, the call in test [13], in test [14], in test [15], in [16], in [17] and in test [18] was inactive. Also, the result in [19] was inactive.
With `Cc1cc(O)ccc1Cl`, the Potency entry in test [1], in test [2], in [3], in [4], in test [5] and in [20] was “inactive” in each case. Moreover, in [6], the Potency is 10.6 µM (active) and 49.4 µM (active) and 27.3 µM (active). Also, the outcome in test [7], in test [8], in test [9], in test [10], in test [11] and in test [12] was inactive. Further, the result in test [13], in [14], in test [15], in [16], in test [17] and in test [18] was inactive. Moreover, the call in [19] was inactive.
For `O=C/C=C/c1ccccc1`, the Potency entry in test [1], in [2], in [3], in [4], in [5] and in test [6] was “inactive” throughout. Also, the Potency entry in [20] is “inactive”. Further, the molecule was classed as inactive in test [7], in test [8], in [9], in test [10], in test [11] and in test [12]. The outcome in [13], in [14], in [15], in test [16], in test [17] and in [18] was inactive. Besides, the outcome in test [19] was inactive.
As to `CNC(=O)Oc1cccc2ccccc12`, the Potency result in test [1], in [2], in [3], in test [4] and in [5] was “inactive” throughout. The Potency in test [6] is 13.3 µM (active). Further, the call in test [7], in test [8], in test [9], in [10], in test [11] and in test [12] was inactive. In addition, the molecule was classed as inactive in test [13], in test [14], in test [15], in [16], in [17] and in [18].
Turning to `Cl[C@H]1OCCO[C@@H]1Cl`, the Potency result in [1], in test [2], in test [3], in [4], in [5] and in test [6] was “inactive” in each case. The molecule was called inactive in test [7], in test [8], in test [9], in test [10], in [11] and in test [12]. Moreover, the molecule was classed as inactive in [13], in test [14], in test [15], in [16], in test [17] and in test [18]. Further, the molecule was classed as inactive in test [19].
For `COP(=S)(OC)Oc1ccc(SC)c(C)c1`, the Potency result in test [1], in test [2], in test [3], in test [4] and in [20] was “inactive” each time. Moreover, the Potency result in test [5] is “inactive and 24.3 µM (active)”; in test [6], 53.9 µM (active) and 27.3 µM (active). Besides, the molecule was called inactive in [7], in test [8], in [9], in test [10], in test [11] and in test [12]. Also, the molecule was called inactive in [13], in test [14], in test [15], in [16], in test [17] and in [18]. In addition, the result in test [19] was inactive.
